Bioassay records deposited in PubChem by National Center for Advancing Translational Sciences (NCATS).
Sampled rows, rich in hits. Any-hit rate of the full collection: about 5%.
Caspase-7 inhib: blocks human caspase-7 allosterically or competitively | P55210 | recombinant caspase-7, Ac-DEVD-AFC fluorescence rate | Potency, µM (highest dose often 57.5 µM), for the others: at the top dose activity change, negative = inhibition, usual class: inhibitors | 75,000 tested, 0.02% active | AID 889; active = well fitted inhibition curve with a large enough effect in the main read-out, with a control signal flat, not every such curve was filed as active; inconclusive = small, poorly fitted or top-dose-only effect, or a change in a side signal; note: % of control where 0% means no effect
Caspase-1 inhib: blocks human caspase-1 allosterically or competitively; P29466; Caspase-1 enzyme, Ac-WEHD-AFC fluorogenic rate; Potency, µM (highest dose often 57.5 µM), for the others: top-dose activity change, negative = inhibition, most hits filed as inhibitors; 75,000 tested, 0.03% active; AID 900;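 note: plate controls were vehicle for no effect and no substrate for full effect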
HEK293 cAMP ctrl: parental HEK293 cAMP activation (counter-screen); parental HEK293 CNG cAMP sensor, membrane potential fluorescence; Potency, µM (doses to about 57.1 µM), inactives show top-dose activation, actives largely listed as activators; 73,000 tested, 2.5% active; AID 938; note: % of control where 0% means no effect; nearly all actives have a fitted effect of over 55% in size
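Parental HEK 293 cells stably expressing a modified CNG channel (no TSHR) report cAMP rise as membrane depolarization. Membrane potential dye with 100 uM RO 20-1724 was loaded for 60 min at room temperature, then compound added for 30 min; fluorescence read at 590 nm.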
USP2a inh: inhibitors of human ubiquitin-specific protease USP2a; O75604; USP2a enzymatic assay, qHTS inhibition; Potency, µM (highest dose often 38.3 µM), inactives show at the highest dose activity change, negative = inhibition, most hits filed as inhibitors; 60,000 tested, 0.1% active; note: nearly all actives have a fitted effect of over 60% in size
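Inhibition is measured in a cell-free coupled assay with 20 nM USP2 core, 20 nM Ub-PLA2 and 20 uM NBD C6-HPC, 2.5 h incubation. Activity normalized to NEM control.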
CRE Fsk mod: alters forskolin-stimulated CRE reporter signaling in CHO cells. Potency, µM (titrated, usually from 38.2 µM), for inactives: at the top dose activity change, negative = inhibition, actives largely listed as activators. CHO CRE-bla reporter (cAMP response element driving beta-lactamase), forskolin EC10, beta-lactamase ratio. 71,000 tested, 2.5% active; active = well fitted activation curve with a large enough effect in the signal ratio, with a control signal flat, not every such curve was filed as active; inconclusive = small, poorly fitted or top-dose-only effect, or effect the other way, or a change in a side signal; the % refers to the signal ratio; note: % of control where 0% means no effect
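Cells were plated overnight at 37 °C, exposed to compound titrations plus EC10 NKH 477 for 3 h, then given CCF4 dye for 2 h at room temperature. Blue/green (460/530 nm) ratio was converted to %Activity and AC50 values calculated.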
TSHR ag: activates the human thyroid stimulating hormone receptor. P16473. HEK293-CNG-TSHR cells (CNG channel as cAMP sensor), membrane potential dye, cAMP. Potency, µM (series often up to 57.1 µM), for the others: at the highest dose activation, most hits filed as activators. 73,000 tested, 0.48% active. AID 926; active = well fitted activation curve with a large enough effect in the main read-out, with a control signal flat, not every such curve was filed as active; inconclusive = small, poorly fitted or top-dose-only effect, or a change in a side signal; inactive = no such curve, though single readings can be large or run the other way; % of control where 0% means no effect;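 note: the control signal comes from parental cells without the receptor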
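HEK 293 cells stably expressing TSHR and a cAMP-gated CNG channel; parental CNG-only cells as counterscreen. Cells preloaded 60 min with membrane potential dye plus 100 uM RO 20-1724, then compound 30 min; fluorescence read at 590 nm.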
The depositor's hits bear a star; [ ] = dose if it differs, or a comment. Unless noted, calls come from the whole dose curve; as a rule, active = well fitted curve in the direction sought with a large enough effect; inconclusive = small, poorly fitted or top-dose-only effect, or another doubt; inactive = no such curve, though single readings can be large; an effect the other way counts as inactive or inconclusive. Potency is the fitted concentration of half-maximal effect.

Results for CC1CCC2C(C1)c1sc(=O)[nH]c1SC2(C)C (stereo unspecified) ?
Caspase-7 inhib: 1.5%; Caspase-1 inhib: -0.6%; HEK293 cAMP ctrl: 20.6%; USP2a inh: -7.3%; CRE Fsk mod: 10µM*

What do the screens show for `COc1ccc(N(C(=O)Cn2nnc3ccccc32)C(C(=O)NCc2ccco2)c2ccc(C)o2)cc1` (stereo unspecified)?
Caspase-7 inhib: 0.3%; Caspase-1 inhib: -4.2%; HEK293 cAMP ctrl: 26.7%; USP2a inh: 36.3%; CRE Fsk mod: -21.5%; TSHR ag: 25.1µM*

How did CCN1C(=O)c2cccc3c(S(=O)(=O)Nc4ncccc4C)ccc1c23 do in these assays?
Caspase-7 inhib: inconclusive; HEK293 cAMP ctrl: 9.8%; USP2a inh: 21.1%; CRE Fsk mod: 5.01µM*; TSHR ag: 9.9%

Results for CCOc1cc(C(=O)N2CCN(c3ccccc3)CC2)cc(OCC)c1OCC ?
Caspase-7 inhib: -1.6%; Caspase-1 inhib: -1.5%; HEK293 cAMP ctrl: inconclusive; USP2a inh: 9.0%; CRE Fsk mod: 2.0%; TSHR ag: inconclusive

Results for O=C(O)[C@H]1CCCC[C@@H]1c1c2ccc(=O)c(O)c-2oc2c(O)c(O)ccc12 ?
Caspase-7 inhib: -16.9%[11.5 µM]; Caspase-1 inhib: -0.3%[11.5 µM]; HEK293 cAMP ctrl: inconclusive; CRE Fsk mod: -11.4%[7.6 µM]; TSHR ag: inconclusive

Results for CC(C)n1c(SCCCc2ccccc2)nc2c1c(=O)[nH]c(=O)n2C ?
Caspase-7 inhib: -3.0%; Caspase-1 inhib: -2.2%; HEK293 cAMP ctrl: 5.9%; CRE Fsk mod: 6.31µM*; TSHR ag: 1.5%[11.4 µM]

What do the screens show for `c1cncc(C2Nc3ccccc3-c3nc4ccccc4n32)c1` (stereo unspecified)?
Caspase-7 inhib: -17.1%; Caspase-1 inhib: inconclusive; HEK293 cAMP ctrl: 3.8%; USP2a inh: -3.3%; CRE Fsk mod: inconclusive; TSHR ag: 27.5%

What do the screens show for `N#CC1=C(N)C(C#N)(C#N)[C@H](c2ccoc2)[C@H]2CN(Cc3ccccc3)CC=C12`?
Caspase-7 inhib: inconclusive; HEK293 cAMP ctrl: 0.6%; USP2a inh: 41.6%; CRE Fsk mod: 10µM*; TSHR ag: -8.5%

What do the screens show for `CCOc1cccc(-c2nnc3sc(COc4ccc(Cl)cc4)nn23)c1`?
Caspase-7 inhib: -1.5%; Caspase-1 inhib: -2.0%; HEK293 cAMP ctrl: 15.8µM*; USP2a inh: 3.8%; CRE Fsk mod: -9.7%; TSHR ag: inconclusive

How did Cc1ccccc1OCC(O)Cn1c(=N)n(CCN2CCOCC2)c2ccccc21 (stereo unspecified) do in these assays?
Caspase-7 inhib: -0.6%; Caspase-1 inhib: -1.6%; HEK293 cAMP ctrl: 10µM*; USP2a inh: 4.5%; CRE Fsk mod: -0.5%; TSHR ag: inconclusive

What do the screens show for `O=C(c1cnn2c(C(F)(F)F)cc(-c3ccc4c(c3)OCO4)nc12)N1CCCCC1`?
Caspase-7 inhib: -0.1%; Caspase-1 inhib: -4.1%; HEK293 cAMP ctrl: 20µM*; USP2a inh: -6.4%; CRE Fsk mod: 0.7%; TSHR ag: inconclusive

How did CC(C)C1N=C2c3ccccc3N=C(SCc3cc(=O)n4cc(Cl)ccc4n3)N2C1=O (stereo unspecified) do in these assays?
Caspase-7 inhib: 0.4%; Caspase-1 inhib: -0.2%; HEK293 cAMP ctrl: 14.7%; USP2a inh: 30.5%; CRE Fsk mod: 1.26µM*; TSHR ag: 20.7%

What do the screens show for `COc1ccc(OC)c(C(C(=O)NCc2ccco2)N(C(=O)Cn2nnc3ccccc32)C(C)C)c1` (stereo unspecified)?
Caspase-7 inhib: -2.4%; Caspase-1 inhib: 2.6%; HEK293 cAMP ctrl: 15.8µM*; USP2a inh: 7.1%; CRE Fsk mod: inconclusive; TSHR ag: inconclusive

What do the screens show for `COCCNC(=O)C(c1ccco1)N(Cc1ccc(OC)cc1)C(=O)Cn1nnc2ccccc21` (stereo unspecified)?
Caspase-7 inhib: 1.9%; Caspase-1 inhib: 1.3%; HEK293 cAMP ctrl: 2.2%; CRE Fsk mod: inconclusive; TSHR ag: -3.6%

What do the screens show for `CCCCCN=c1ccn(Cc2ccccc2)c2ccccc12`?
Caspase-7 inhib: 2.0%; Caspase-1 inhib: 1.1%; HEK293 cAMP ctrl: 15.8µM*; CRE Fsk mod: -8.8%; TSHR ag: inconclusive

What do the screens show for `Cn1c(=O)n(Cc2ccc(F)cc2)c(=O)c2c1nc1n2CCCN1C1CCCCC1`?
Caspase-7 inhib: -3.6%; Caspase-1 inhib: -2.7%; HEK293 cAMP ctrl: -7.3%; USP2a inh: 19.0%; CRE Fsk mod: 10µM*; TSHR ag: -22.2%

What do the screens show for `c1ccc(CC2CCN(c3nc(N4CCOCC4)nc(N4CCOCC4)n3)CC2)cc1`?
Caspase-7 inhib: -1.7%; Caspase-1 inhib: -0.2%; HEK293 cAMP ctrl: -0.6%; USP2a inh: 14.3%; CRE Fsk mod: -19.8%; TSHR ag: 7.94µM*

Results for c1ccc(CCc2ccccc2-c2nc(-c3cccnc3)no2)cc1 ?
Caspase-7 inhib: -0.3%; Caspase-1 inhib: -1.6%; HEK293 cAMP ctrl: inconclusive; USP2a inh: -10.1%; CRE Fsk mod: 3.16µM*; TSHR ag: inconclusive

Results for CC1(C)CC(=O)c2cnc(N3CCN(c4ccccc4)CC3)nc2C1 ?
Caspase-7 inhib: -0.6%; Caspase-1 inhib: 1.9%; HEK293 cAMP ctrl: 18.3%; USP2a inh: 7.6%; CRE Fsk mod: 8.2%; TSHR ag: 4.5%

What do the screens show for `CCC1Oc2ccc(C)cc2N(CC(=O)N(Cc2cccnc2)Cc2ccc(C)o2)C1=O` (stereo unspecified)?
Caspase-7 inhib: 1.4%; Caspase-1 inhib: -1.6%; HEK293 cAMP ctrl: inconclusive; CRE Fsk mod: -1.6%; TSHR ag: inconclusive

How did COCCn1c(-c2ccc(Cl)cc2)cnc1SCC(=O)NCc1cccs1 do in these assays?
Caspase-7 inhib: -5.3%; Caspase-1 inhib: -2.7%; HEK293 cAMP ctrl: 10µM*; USP2a inh: 13.9%; CRE Fsk mod: 3.9%; TSHR ag: inconclusive

What do the screens show for `Brc1ccc(C2=Nn3c(nnc3-c3n[nH]c4c3CCC4)SC2)cc1`?
Caspase-7 inhib: 0.5%; Caspase-1 inhib: -0.5%; HEK293 cAMP ctrl: 12.6µM*; USP2a inh: 37.3%; CRE Fsk mod: 5.01µM*; TSHR ag: inconclusive

How did COc1ccc(-c2noc(-c3ccccc3C(=O)Nc3cccnc3)n2)cc1 do in these assays?
Caspase-7 inhib: 0.6%; Caspase-1 inhib: -3.5%; HEK293 cAMP ctrl: inconclusive; USP2a inh: 52.3%; CRE Fsk mod: inconclusive; TSHR ag: inconclusive

Results for O=C(O)C(Sc1ccc(Cl)cc1)Sc1ccc(Cl)cc1 ?
Caspase-7 inhib: 0.5%[11.5 µM]; Caspase-1 inhib: 0.4%[11.5 µM]; HEK293 cAMP ctrl: 22.7%[11.4 µM]; CRE Fsk mod: -0.5%[7.6 µM]; TSHR ag: 9.6%[11.4 µM]
